About 83,000 compounds went through this panel and 20% of them were active in at least one assay; those are over-represented in the sample as a whole.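 Percent growth is the endpoint: 0 to 100 indicates growth inhibition (40 means 60% inhibition), 0 means no net growth, and negative values indicate cell death.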 A number with no mark means an inactive call. Calls of active or inactive are those of the source. Rule for the calls: active = growth percent below 10; inactive = the rest.

Holding throughout (assay): NCI-60 one-dose screen, 48 h (100 = growth as untreated, 0 = no growth, -100 = all killed)
Settings in all cases: 10 µM unless noted

For assay [1], the system named is HCT-15 colon.
In assay [2] the test system is HT29 colon.
The subject of assay [3] is SNB-75 CNS.
Assay [4] concerns SNB-19 CNS.
In assay [5] the test system is U251 CNS.
The subject of assay [6] is SK-MEL-5 melanoma.
The subject of assay [7] is UACC-62 melanoma.
Assay [8] concerns LOX IMVI melanoma.
Assay [9] has as its system SK-MEL-28 melanoma.
In assay [10] the test system is SK-MEL-2 melanoma.
The subject of assay [11] is EKVX NSCLC.
For assay [12], the system named is SN12C renal.
Assay [13] concerns UO-31 renal.
In assay [14] the test system is TK-10 renal.
Assay [15] concerns ACHN renal.
For assay [16], the system named is CAKI-1 renal.
In assay [17] the test system is A498 renal.
Assay [18] deals with CCRF-CEM leukemia.
Assay [19] has as its system MOLT-4 leukemia.
The subject of assay [20] is PC-3 prostate.

`COc1ccc(Cn2cc(C(=O)N=Nc3c(O)[nH]c4c(Cl)cccc34)nn2)cc1`: the growth is 107% in [1]; 97% in assay [2]; 82.1% in [3]; 93.6% in [4]; 102% in assay [5]; 101% in assay [6]. The growth in [7] is 102%; in [8] it was 93.7%; in assay [9], 115%; in assay [10], 93.2%; in assay [11], 102%; in [12], 95.8%. In addition, the growth in [13] was 93.5%; in assay [14] it was 106%; in [15] it was 111%; in assay [16] it was 94.4%; in assay [17], 93.8%; in assay [18], 106%. Moreover, the growth in assay [19] is 84.8%.
As for `COc1ccc(C(C)=O)cc1S(N)(=O)=O`, the growth was 107% in [1]; 86% in assay [2]; 101% in assay [3]; 99.7% in assay [4]; 85.7% in assay [20]; 104% in [6]. The growth was 94.7% in assay [7]; 106% in assay [8]; 106% in assay [9]; 87.9% in assay [10]; 106% in assay [11]; 101% in [12]. Further, the growth in [13] was 90.7%; in assay [14], 81.4%; in [15], 102%; in assay [16] it was 93.8%; in assay [17], 101%; in [18], 96.8%. In addition, the growth in [19] is 86.4%.
Regarding `COc1cc(N2C(=O)[C@H](c3ccccc3)C2c2ccc(SC)cc2)cc(OC)c1OC` (stereo partly drawn), the growth in assay [1] is 1.35% (active); in assay [2], -9.59% (active); in assay [3] it was 69.4%; in assay [4], 30.8%; in [20] it was 17.7%; in assay [6] it was -20.7% (active). The growth was 7.64% (active) in assay [7]; 13.4% in [8]; 60.9% in assay [9]; 31.1% in assay [10]; 33.7% in assay [11]; 24.3% in assay [12]. Further, the growth was 32.5% in [13]; 50.9% in assay [14]; 30.2% in assay [15]; 21.3% in assay [16]; 5.22% (active) in assay [18]; 2.92% (active) in assay [19].
`Cc1ccc(/C=C/C(=O)c2ccc(NC(=O)CSc3nc4c([nH]3)c(=O)n(C)c(=O)n4C)cc2)c(C)c1`: the growth in assay [1] is 70.7%; in assay [2], 53.3%; in assay [3], 18.9%; in assay [4] it was 0.886% (active); in assay [5], -67.5% (active); in assay [6], 69.5%. The growth was 69.5% in assay [7]; 39.1% in [8]; 62.2% in assay [9]; 91.9% in assay [10]; 78.1% in assay [11]; 57.1% in assay [12]. Further, the growth in [13] was 70.4%; in [14] it was 83.5%; in assay [15] it was 38.8%; in [16], 48.1%; in assay [17], 40.2%; in assay [18], 65.3%. For the same compound, the growth in [19] is 62.1%.
As to `COc1cc2oc(-c3cccc(NC(=O)c4ccc5c(c4)OCO5)c3)cc(=O)c2c(OC)c1OC`, the growth in assay [1] was 32.1%; in assay [2], 29.4%; in assay [3], 67.4%; in assay [4], 45.6%; in [5] it was 32.5%; in assay [6], 16.4%. For the same compound, the growth in assay [7] is 50%; in assay [8], 39.5%; in assay [9] it was 55.1%; in [10], 62.4%; in assay [11], 83.2%; in assay [12], 42.1%. Besides, the growth was 24.2% in [13]; 61.6% in assay [14]; 47.8% in assay [15]; 77.1% in assay [16]; 61.1% in assay [17]; -11.9% (active) in assay [18]. Moreover, the growth in [19] is 2.9% (active).
On to `CCCCCCCCn1ccc2cc(NC(=O)Cn3cc(CN4CCCCCC4)nn3)ccc21`, for which the growth in assay [1] is -65.9% (active); in assay [2] it was -48.3% (active); in [3], 87.5%; in assay [4], 14.4%; in assay [5], -43.6% (active); in [7] it was -70.9% (active). For the same compound, the growth in assay [8] is -90.8% (active); in assay [9] it was -86.1% (active); in assay [10], -66.6% (active); in assay [11], 74.1%; in assay [12] it was 23%; in assay [13], -87.6% (active). In addition, the growth in assay [14] is 71.4%; in [15], -36% (active); in assay [16], -39.9% (active); in assay [18], 1.06% (active); in assay [19], -27.5% (active).
Take `C[N+](C)(C/C=C/c1ccccc1)Cc1ccccc1`: the growth in assay [1] was 97.8%; in assay [2], 91.9%; in assay [3] it was 87.5%; in [4] it was 104%; in assay [20], 97%; in [6], 95.6%. The growth in assay [7] is 99.3%; in assay [8], 89%; in assay [9] it was 102%; in assay [10] it was 93.7%; in assay [11] it was 92.7%; in assay [12] it was 101%. Further, the growth was 82.4% in [13]; 96.3% in [14]; 99.4% in [15]; 97.2% in assay [16]; 94.6% in [17]; 149% in [18]. Moreover, the growth in [19] is 103%.
Turning to `C=C1C(=O)O[C@H]2[C@H]1CC/C(Cn1cc(-c3cc(C(F)(F)F)cc(C(F)(F)F)c3)nn1)=C\CC[C@@]1(C)O[C@@H]21`, the growth in assay [1] was -90.6% (active); in [2], -86% (active); in assay [3], -96.6% (active); in assay [4], -80.3% (active); in assay [5] it was -97.6% (active); in [6], -99.5% (active). Further, the growth is -76.6% (active) in assay [7]; -87.1% (active) in assay [8]; -82.7% (active) in assay [9]; -84.1% (active) in assay [10]; -97.1% (active) in assay [11]; -77.5% (active) in [12]. Also, the growth in assay [13] was -96.3% (active); in assay [14] it was -99.4% (active); in assay [15], -92.6% (active); in assay [16], -95.3% (active); in assay [18], -32.9% (active); in [19], -28.2% (active).
